These results are taken from paper PMC4336329 (PLoS ONE, 2015).

About 2,200 (0.71%) of roughly 310,000 compounds showed an effect of 50% or more. Effects have a minus sign here. The full list was thinned out, with strong results kept by preference.

The test deals with human ether-à-go-go-related gene (hERG) potassium channel (human, UniProt Q12809). The test is described as follows: primary screen, population patch clamp on CHO cells stably expressing hERG; higher = less effect of the substance.
human ether-à-go-go-related gene (hERG) potassium channel, sequence (Q12809 whole entry, looked up): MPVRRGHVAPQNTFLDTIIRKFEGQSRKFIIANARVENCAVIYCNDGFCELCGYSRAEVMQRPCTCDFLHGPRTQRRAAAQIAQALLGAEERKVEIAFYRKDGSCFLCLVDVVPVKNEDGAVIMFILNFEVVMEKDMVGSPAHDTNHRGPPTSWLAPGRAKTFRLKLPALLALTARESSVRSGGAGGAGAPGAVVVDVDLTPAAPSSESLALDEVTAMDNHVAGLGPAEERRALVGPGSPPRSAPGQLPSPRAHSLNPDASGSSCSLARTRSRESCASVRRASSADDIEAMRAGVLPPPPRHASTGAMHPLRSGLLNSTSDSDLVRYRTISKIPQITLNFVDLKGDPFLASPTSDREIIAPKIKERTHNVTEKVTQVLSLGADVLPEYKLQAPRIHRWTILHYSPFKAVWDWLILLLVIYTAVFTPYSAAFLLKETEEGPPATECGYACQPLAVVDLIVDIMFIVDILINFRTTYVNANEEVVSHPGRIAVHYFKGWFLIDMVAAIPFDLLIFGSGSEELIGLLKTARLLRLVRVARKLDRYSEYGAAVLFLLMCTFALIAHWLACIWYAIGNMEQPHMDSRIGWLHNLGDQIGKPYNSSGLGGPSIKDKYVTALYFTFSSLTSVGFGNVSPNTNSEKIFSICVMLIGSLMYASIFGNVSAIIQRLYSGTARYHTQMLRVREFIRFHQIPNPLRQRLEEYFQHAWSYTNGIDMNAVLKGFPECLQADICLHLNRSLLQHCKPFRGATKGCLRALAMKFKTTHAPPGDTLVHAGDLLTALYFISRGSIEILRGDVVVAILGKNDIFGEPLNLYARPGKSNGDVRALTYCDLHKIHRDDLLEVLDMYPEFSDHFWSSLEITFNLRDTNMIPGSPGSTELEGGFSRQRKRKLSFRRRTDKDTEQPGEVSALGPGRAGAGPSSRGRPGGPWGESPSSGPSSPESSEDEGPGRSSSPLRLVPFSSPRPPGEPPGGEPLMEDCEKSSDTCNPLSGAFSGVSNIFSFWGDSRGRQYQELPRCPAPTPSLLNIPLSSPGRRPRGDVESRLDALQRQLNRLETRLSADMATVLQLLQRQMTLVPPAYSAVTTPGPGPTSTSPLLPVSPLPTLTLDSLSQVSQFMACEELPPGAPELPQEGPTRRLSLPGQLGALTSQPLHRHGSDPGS
Regarding `CC(=O)N1CCN(c2ccccc2NC(=O)Cc2ccc(Cl)cc2)CC1`, the “hERG current change (%, negative = inhibition) at 1uM” value was found to be -17.2%.

For the compound `O=C(NCc1ccccc1)c1cnc(-c2ccccn2)nc1C(F)(F)F`, the “hERG current change (%, negative = inhibition) at 1uM” value is 9.39%. As to `O=C(CNC(=O)c1ccc(Oc2ccccc2)cc1)OC1CCCCC1=O` (centres unmarked), the “hERG current change (%, negative = inhibition) at 1uM” value is on record as -58.8%. Regarding `CCOC(=O)C1(Cc2cccc(OC)c2)CCN(Cc2cc(OC)ccc2OC)CC1`, the “hERG current change (%, negative = inhibition) at 1uM” value is -7.48%. With `OC(COC(c1ccccc1)c1ccccc1)CN1CCc2ccccc2C1` (centres unmarked), the “hERG current change (%, negative = inhibition) at 1uM” value was -75.3%. For `COc1cccc(CN2CCN(Cc3cccc4nonc34)CC2CCO)c1` (centres unmarked), the “hERG current change (%, negative = inhibition) at 1uM” value was determined as -24%.

Turning to `CN1CCN(c2ccc(Cl)cc2NC(=O)CCN2C(=O)c3ccccc3C2=O)CC1`, the “hERG current change (%, negative = inhibition) at 1uM” value is on record as 6.75%.

Consider `COc1ccccc1NS(=O)(=O)c1cc(NC(=O)C(C)(C)C)ccc1N1CCOCC1`, for which the “hERG current change (%, negative = inhibition) at 1uM” value is given as -4.51%. Then `CC(C)N(CCNC(=O)c1ccc(CS(=O)(=O)c2c(Cl)cccc2Cl)o1)Cc1ccccc1`, with -3.94%. As to `Nc1cccc2c1C(=O)N(C(=O)c1ccc(Cl)c(S(=O)(=O)N3CCCCCC3)c1)C2=O`, the “hERG current change (%, negative = inhibition) at 1uM” value was 13.1%. For `Cc1ccc(-c2nnn(CC(=O)NCCC3=CCCCC3)n2)cc1`, the “hERG current change (%, negative = inhibition) at 1uM” value is 18.4%. With `O=C(NCCCN1CCOCC1)/C(=C/c1ccc(F)cc1)NC(=O)c1ccccc1`, the “hERG current change (%, negative = inhibition) at 1uM” value stood at -46.5%. Regarding `CN(C)C(=O)CN1CCN(Cc2nc(CC3CC3)no2)CC1`, the “hERG current change (%, negative = inhibition) at 1uM” value worked out at 7.17%.

As to `CCOc1ccc(C(=O)C2CCN(C(=O)c3ccc([N+](=O)[O-])cc3)CC2)cc1`, the “hERG current change (%, negative = inhibition) at 1uM” value is listed as -81.1%. Then `COc1ccc2nc(C)cc(Nc3ccc(N4CCOCC4)cc3)c2c1.Cl`, with -25.1%. As for `COc1cccc(C(=O)N2CCN(CCCc3ccccc3)CC2)c1OC.O=C(O)C(=O)O`, the “hERG current change (%, negative = inhibition) at 1uM” value came out at -4.87%. Consider `CC(C)(C)C(=O)Cn1c(NCCCl)nc2ccccc21.Cl`, for which the “hERG current change (%, negative = inhibition) at 1uM” value is 13.8%.

`Cc1cc(C)n(-c2nc(C)nc(NCc3ccccc3)n2)n1`: the “hERG current change (%, negative = inhibition) at 1uM” value is given as -61.6%. Consider `COc1ccc2c(c1)c1c3n2CCN(C)C3=NCC1.Cl`, for which the “hERG current change (%, negative = inhibition) at 1uM” value was -54.9%.

`CCN(CC)C(=O)Cn1cc(S(=O)(=O)CC(=O)N2CCOCC2)c2ccccc21`: the “hERG current change (%, negative = inhibition) at 1uM” value is 7.45%. In the case of `CCOC(=O)CCNC(=O)N1CCCC(CNS(=O)(=O)Cc2ccccc2)C1` (centres unmarked), the “hERG current change (%, negative = inhibition) at 1uM” value is recorded as 8.76%. Consider `C/C(=N\NC(=O)CNC(=O)C(c1ccccc1)c1ccccc1)c1ccc(C(C)(C)C)cc1`, for which the “hERG current change (%, negative = inhibition) at 1uM” value was 2.98%. Then `CCC[C@H](CN[C@@H](CNC)[C@H](C)CC)NCCc1cc(C(F)(F)F)cc(C(F)(F)F)c1`, with 0.0872%. Regarding `Cn1cccc1C(=O)NCC(c1ccc(F)cc1)N1CCOCC1` (centres unmarked), the “hERG current change (%, negative = inhibition) at 1uM” value is listed as 5.02%.

With `COCCCn1c(C(=O)Nc2ccc3c(c2)OCO3)cc2c(=O)n3ccccc3nc21`, the “hERG current change (%, negative = inhibition) at 1uM” value is reported as 13.5%. As for `Cc1ccc2[nH]c(=O)c(CN(CCCN(C)C)C(=O)Nc3ccc(Cl)cc3)cc2c1`, the figure is -62.7%; as for `Cc1ccc(C(=O)N/C(=C\c2ccc(-c3cc(Cl)ccc3Cl)o2)C(=O)NCc2cccnc2)cc1`, 5.35%. Take `Cc1cccn2c(=O)c3cc(C(=O)NCc4ccc(F)cc4)c(=N)n(CC4CCCO4)c3nc12` (centres unmarked): the “hERG current change (%, negative = inhibition) at 1uM” value was -81.8%.

With `COc1ccc[nH]c1=O`, the “hERG current change (%, negative = inhibition) at 1uM” value was 1.28%.

With `COc1ccccc1N1CCN(CC(O)COCc2cccs2)CC1.Cl` (centres unmarked), the “hERG current change (%, negative = inhibition) at 1uM” value is given as 0.795%. `Cc1ccc(NC(=O)C(C)Sc2nnc(-c3cccnc3)o2)cc1` (centres unmarked): the “hERG current change (%, negative = inhibition) at 1uM” value was 14%. Consider `Cc1ccc(N2CC(C(=O)Oc3cccc(N4C(=O)CCC4=O)c3)CC2=O)cc1` (centres unmarked), for which the “hERG current change (%, negative = inhibition) at 1uM” value amounted to -8.29%. Take `COc1cc(/C=C(\C#N)C(=O)Nc2ccccc2F)ccc1OCCN1CCOCC1`: the “hERG current change (%, negative = inhibition) at 1uM” value is on record as -25.6%. Consider `Cc1ccc(NC(=O)CSc2sc3c(O)cc(=O)[nH]c3c2C#N)c(F)c1`, for which the “hERG current change (%, negative = inhibition) at 1uM” value came to -4.66%.

With `Cc1ccc(S(=O)(=O)c2cc3c(=O)n4cccc(C)c4nc3n(C3CCCCC3)c2=N)cc1`, the “hERG current change (%, negative = inhibition) at 1uM” value was 8.4%. Take `Cc1nc(SCC(=O)N2CCN(C(=O)c3ccco3)CC2)c2c(C)c(C)sc2n1`: the “hERG current change (%, negative = inhibition) at 1uM” value is recorded as -43.9%. For `COc1cc(O)c(C(CCN2CCCC(C)C2)c2ccc(N(C)C)cc2)c(OC)c1` (centres unmarked), the “hERG current change (%, negative = inhibition) at 1uM” value is listed as -9.72%. On to `Cc1cc(C(=O)CN2CCN(CC(=O)Nc3cccc(F)c3)CC2)c(C)n1C1CC1`, for which the “hERG current change (%, negative = inhibition) at 1uM” value is reported as -7.82%. `Oc1c(Cl)cc(Cl)cc1C=Nc1ccc(N2CCOCC2)cc1`: the “hERG current change (%, negative = inhibition) at 1uM” value was 9.19%. Then `COc1ccccc1NC(=S)NC(NC(=O)c1ccco1)C(Cl)(Cl)Cl` (centres unmarked), with 4.44%; and `COc1cccc(CC2(CO)CCCN(Cc3cn[nH]c3-c3ccc(F)cc3)C2)c1` (centres unmarked), with 6.39%; and `Cn1c(=O)[nH]c(=O)c2c1nc(N1CCCCCC1)n2CCSc1nc2ccccc2o1`, with 7.86%. Then `O=C(NCc1ccncc1)C(=O)NCC(c1ccco1)N1CCN(c2ccccc2)CC1` (centres unmarked), with 3.03%; and `COC(=O)c1scc(C)c1-n1ccc(C(=O)C(=O)N(C)C)c1`, with 9.29%.

With `CCN(CC)CCCN(C(=O)c1cccs1)c1nc(-c2ccc(OC)cc2)cs1`, the “hERG current change (%, negative = inhibition) at 1uM” value is given as -71.8%. As to `O=C(CCc1nc2ccccc2c(=O)[nH]1)N1CCN(C/C=C/c2ccccc2)CC1`, the “hERG current change (%, negative = inhibition) at 1uM” value came out at -12.3%. Take `COc1ccc(CCNC(=O)C2CCCN(Cc3nc(-c4ccccc4C)oc3C)C2)cc1OC` (centres unmarked): the “hERG current change (%, negative = inhibition) at 1uM” value was found to be -2.12%.

Turning to `CN/C=C(/Cl)P(=O)(OC(C)C)OC(C)C`, the “hERG current change (%, negative = inhibition) at 1uM” value came out at 11%. Consider `Cl.O=C(CN1CCN(c2ccc(F)cc2)CC1)N1CCC(Cc2ccccc2)CC1`, for which the “hERG current change (%, negative = inhibition) at 1uM” value amounted to -5.57%. With `COc1nnc(-c2ccc(C)cc2)c2ccccc12`, the “hERG current change (%, negative = inhibition) at 1uM” value is on record as 13.6%.

On to `COc1ccc(N2CCN(C(=O)c3ccc(F)cc3)CC2)c([N+](=O)[O-])c1`, for which the “hERG current change (%, negative = inhibition) at 1uM” value came to -38.3%.

Regarding `COc1ccc(S(=O)(=O)NCC(c2cccnc2)N2CCN(Cc3ccccc3)CC2)cc1C` (centres unmarked), the “hERG current change (%, negative = inhibition) at 1uM” value is -65.5%. Then `N=c1c2c(ncn1CCCO)Oc1c(ccc3ccccc13)C2c1ccccc1` (centres unmarked), with -20.5%. As for `CC(=O)N1CCCc2cc(S(=O)(=O)NC(C(=O)NC(C)c3ccccc3)C(C)C)ccc21` (centres unmarked), the figure is 1.38%; as for `C/C=C(/C)C(=O)O[C@@H]1c2c(ccc3ccc(=O)oc23)OC(C)(C)[C@@H]1OC(=O)/C(C)=C\C`, 9.46%.

On to `Cc1ccc(SCCC(=O)NCCSCc2ccccc2C)cc1`, for which the “hERG current change (%, negative = inhibition) at 1uM” value was 10.1%.
